The values that follow come from PubChem BioAssay (NCATS).

The target in assay [1] is Lysosomal acid glucosylceramidase (Homo sapiens) (UniProt P04062). In words: Glucocerebrosidase-p2 (AID 348; in the data active = potency below about 10 µM; also: potency is read from the fitted curve at half-maximal effect). Particulars: purified GBA, blue fluorogenic substrate, 40 min. In short, it runs like this:
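Compounds titrated from 0.6 nM upwards against 0.2 nM enzyme in pH 5.9 citric acid/KH2PO4, taurocholate, tween-20; blue fluorogenic substrate 80 uM, 40 min room temperature, stopped and read Ex 365/Em 440 for AC50.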

Assay [2] in a line: AP1 Signaling Pathway (AID 357; active = well fitted curve in either direction with a large enough effect, not every such curve was filed as active;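 also: ME-180 reporter cells stimulated with EGF at its EC50 level; % is scaled to controls: 0 for no effect and ±100 for the full control effect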). As to conditions: ME-180 AP-1-bla reporter, EGF-induced, beta-lactamase ratio, 5 h; at 7.69 µM (top of the series) unless noted. In short, it runs like this:
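A ratiometric CCF4 readout (405 nm excitation; 460 and 530 nm emission) quantified AP-1-driven beta-lactamase in ME-180 cells after 5 h with compound and EC50 EGF; AC50 values were derived for activators and inhibitors.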

In assay [3] the target is Cytochrome P450 1A2 (Homo sapiens) (UniProt P05177). As to the kind of experiment: p450-cyp1a2 (AID 410; calls by dose curve; also: potency is read from the fitted curve at half-maximal effect). As to conditions: recombinant CYP1A2, luciferin-ME demethylation, luminescence; series mostly up to 57 µM. In short, it runs like this: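 Human CYP1A2 (20nM) demethylated Luciferin-ME at its Km (100uM) in 100mM KPO4. After 10 min compound preincubation, NADPH regeneration ran the reaction 60 min at room temperature. Luciferin was read by luminescence, normalized to 57 uM furafylline.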
Sequence of Cytochrome P450 1A2 (Homo sapiens) (P05177 whole entry, looked up): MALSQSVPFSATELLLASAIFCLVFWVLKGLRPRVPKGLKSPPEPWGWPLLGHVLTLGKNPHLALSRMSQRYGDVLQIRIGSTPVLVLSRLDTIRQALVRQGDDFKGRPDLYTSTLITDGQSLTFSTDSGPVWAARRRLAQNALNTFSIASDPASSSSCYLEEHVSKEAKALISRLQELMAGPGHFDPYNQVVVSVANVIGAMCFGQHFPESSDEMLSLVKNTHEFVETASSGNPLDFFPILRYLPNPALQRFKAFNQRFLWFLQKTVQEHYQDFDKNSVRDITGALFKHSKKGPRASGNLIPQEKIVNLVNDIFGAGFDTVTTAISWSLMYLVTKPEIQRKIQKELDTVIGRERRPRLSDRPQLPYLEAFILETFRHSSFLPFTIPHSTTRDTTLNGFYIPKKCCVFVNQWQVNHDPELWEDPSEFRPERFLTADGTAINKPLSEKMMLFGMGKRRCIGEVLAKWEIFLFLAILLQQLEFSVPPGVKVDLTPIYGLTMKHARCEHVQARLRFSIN

Assay [4] in a line: NFAT Signaling Pathway (AID 444; active = well fitted curve in either direction with a large enough effect, not every such curve was filed as active;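 also: carbachol stimulus at about its EC50 of 1 µM final; % is scaled to controls: 0 for no effect and ±100 for the full control effect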). As to conditions: Jurkat NFAT-bla M1, carbachol, beta-lactamase ratio, 5 h; at 7.69 µM (top of the series) unless noted. The essentials: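 Read-out: CCF4 FRET ratio (460 nm/530 nm) after 1 h RT dye loading, used for %activity and AC50 from titration series. Cells: Jurkat NFAT-β-lactamase/M1 line, treated with compound plus 1 uM carbachol for 5 h, 37 °C.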

The nature of assay [5]: Stat Signaling Pathway (AID 446; active = well fitted curve in either direction with a large enough effect, not every such curve was filed as active;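 also: ME-180 cervical cancer cells given 40 pM IL-6 alongside compound; SIE-controlled beta-lactamase reporter measured as 460/530 nm FRET emission ratio; % is scaled to controls: 0 for no effect and ±100 for the full control effect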). Particulars: ME-180 SIE beta-lactamase reporter, IL-6 stimulated, 5 h; at 7.69 µM (top of the series) unless noted. The essentials:
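Reporter line: ME-180 cervical carcinoma, SIE-beta-lactamase. Treatment: compound with 40 pM IL-6, 5 hrs, 37 C, in low-serum OPTI-MEM with 10 mM HEPES pH 7.3. Detection: 460/530 nm fluorescence.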

In assay [6] the target is Glucocorticoid receptor (Homo sapiens) (UniProt P04150). In words: GR-GFP Redistribution (AID 450;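 active = compounds whose dose series gives a full or clear partial fitted curve of increased nuclear translocation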; also: potency is read from the fitted curve at half-maximal effect). As to conditions: U2OS GR-GFP nuclear translocation, laser cytometry, 2 h.
Sequence of Glucocorticoid receptor (Homo sapiens) (P04150 whole entry, looked up, the tested form may be a part): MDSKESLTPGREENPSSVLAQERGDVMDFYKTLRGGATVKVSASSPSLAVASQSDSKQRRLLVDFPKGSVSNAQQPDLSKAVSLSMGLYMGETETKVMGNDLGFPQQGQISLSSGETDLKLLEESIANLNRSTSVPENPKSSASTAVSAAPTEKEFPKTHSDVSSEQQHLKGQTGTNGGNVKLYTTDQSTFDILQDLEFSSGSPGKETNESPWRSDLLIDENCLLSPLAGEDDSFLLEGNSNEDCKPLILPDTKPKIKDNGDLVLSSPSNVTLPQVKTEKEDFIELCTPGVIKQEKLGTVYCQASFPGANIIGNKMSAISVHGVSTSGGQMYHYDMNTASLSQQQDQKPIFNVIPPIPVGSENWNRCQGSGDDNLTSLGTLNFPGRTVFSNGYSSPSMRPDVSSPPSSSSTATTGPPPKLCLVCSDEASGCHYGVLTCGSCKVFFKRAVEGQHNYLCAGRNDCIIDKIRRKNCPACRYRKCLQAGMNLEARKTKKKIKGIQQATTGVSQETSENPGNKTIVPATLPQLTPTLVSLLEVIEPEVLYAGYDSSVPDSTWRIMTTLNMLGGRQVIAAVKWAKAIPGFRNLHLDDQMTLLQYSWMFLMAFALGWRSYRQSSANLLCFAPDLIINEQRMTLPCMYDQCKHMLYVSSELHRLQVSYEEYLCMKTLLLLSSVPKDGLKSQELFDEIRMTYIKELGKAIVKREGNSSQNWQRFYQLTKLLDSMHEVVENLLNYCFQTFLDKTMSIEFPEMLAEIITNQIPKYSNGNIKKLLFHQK
Assay [7] has the same target. As to the kind of experiment: GR-EFC Redistribution (AID 451; calls by dose curve; also: potency is read from the fitted curve at half-maximal effect). As to conditions: CHO-K1 GR-EFC translocation, beta-gal luminescence, 2 h. In short, it runs like this: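 Translocation of GR-ED fusion to nuclear EA restores b-gal, read by luminescence after 1 h room-temperature detection. Engineered CHO-K1 biosensor cells, 1,000/well, exposed 2 h at 37 C to titrations up to 46 uM final.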

Assay [8] deals with Mitogen-activated protein kinase 10 (Mus musculus) (UniProt Q61831). As to the kind of experiment: JNK3 AlphaScreen Assay (AID 530; active = well fitted curve in either direction with a large enough effect, not every such curve was filed as active;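 also: kinase came from lysate of stimulated human HepG2 cells; signal reports phosphorylation of biotinylated GST-cJun 1-79 at Ser73 with 10 µM ATP; % is scaled to controls: 0 for no effect and ±100 for the full control effect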). Particulars: JNK3 lysate, c-Jun phosphorylation; series mostly up to 57.1 µM. In short, it runs like this:
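Room-temperature AlphaScreen kinase assay; pre-activated HepG2 lysate as JNK3 source, biotin-GST-cJun(1-79) substrate, 10 uM ATP, compound 15 min preincubation.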

Assay [9] deals with 3',5'-cyclic-AMP phosphodiesterase 4B (Homo sapiens) (UniProt Q07343). In words: qHTS Assay for Inhibitors of PDE-IV (AID 607; active = well fitted activation curve with a large enough effect in the main read-out, with a control signal flat, not every such curve was filed as active; also: % of control where 0% means no effect). Particulars: HEK293 ACTOne CNG channel cells, membrane potential fluorescence; series mostly up to 22.9 µM. In short, it runs like this: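 Cell-based read-out of cAMP via a modified cyclic nucleotide-gated channel and membrane potential dye (535/590 nm) in HEK293 cells expressing PDE4 endogenously. Compounds tested up to 22.9 uM final; 100 uM RO 20-1724 reference.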
Sequence of 3',5'-cyclic-AMP phosphodiesterase 4B (Homo sapiens) (Q07343 whole entry, looked up): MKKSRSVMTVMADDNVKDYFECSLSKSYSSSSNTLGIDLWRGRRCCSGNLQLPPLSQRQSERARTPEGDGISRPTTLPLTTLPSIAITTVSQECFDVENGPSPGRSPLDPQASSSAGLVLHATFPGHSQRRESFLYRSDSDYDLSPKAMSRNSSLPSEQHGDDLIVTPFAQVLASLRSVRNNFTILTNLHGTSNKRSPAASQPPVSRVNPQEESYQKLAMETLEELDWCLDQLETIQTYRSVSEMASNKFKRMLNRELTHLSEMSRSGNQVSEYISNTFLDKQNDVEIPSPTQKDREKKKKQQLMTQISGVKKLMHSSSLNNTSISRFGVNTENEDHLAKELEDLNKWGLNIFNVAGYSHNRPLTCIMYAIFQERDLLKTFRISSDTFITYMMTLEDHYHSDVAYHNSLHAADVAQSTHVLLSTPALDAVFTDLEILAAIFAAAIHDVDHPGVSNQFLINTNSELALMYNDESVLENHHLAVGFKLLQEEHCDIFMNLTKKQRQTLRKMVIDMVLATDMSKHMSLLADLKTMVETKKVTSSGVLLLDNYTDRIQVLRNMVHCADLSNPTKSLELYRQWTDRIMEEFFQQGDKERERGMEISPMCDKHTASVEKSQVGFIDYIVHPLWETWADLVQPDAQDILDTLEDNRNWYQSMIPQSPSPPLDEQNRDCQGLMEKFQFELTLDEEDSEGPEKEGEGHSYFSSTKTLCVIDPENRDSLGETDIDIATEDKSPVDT
In general terms: In qHTS, concentration-response curves come from the screen itself.

Assay [10] has as its target Cytochrome P450 3A4 (Homo sapiens) (UniProt P08684). In words: qHTS Assay for Activators of Cytochrome P450 3A4 (AID 885). Also: nearly all actives have a fitted effect of over 65% in size. As to conditions: recombinant CYP3A4, Luciferin-PPXE luminescence, 60 min; series mostly up to 57.1 µM. The essentials:
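Signal was normalized against complete inhibition by 57 uM ketoconazole. The reaction used 20nM CYP3A4 with 25uM Luciferin-PPXE, 10-min compound preincubation and a 60-min NADPH-supported step at RT.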

For assay [11], the target named is Dual specificity protein kinase CLK4 (Homo sapiens) (UniProt Q9HAZ1). In words: qHTS Assay for Inhibitors of CDC-like Kinase 4 (Kinase-Glo Assay) (AID 1770). Also: nearly all actives have a fitted effect of over 65% in size. Also: potency is read from the fitted curve at half-maximal effect. Particulars: recombinant Clk4, Kinase-Glo ATP depletion luminescence; series mostly up to 66.7 µM. In short, it runs like this: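 Substrate mix (RS peptide 100 uM, ATP 1 uM) dispensed, compound pinned in, then Clk4 added to 25 nM final. Incubated 4.5 h at RT; Kinase-Glo reagent added, luminescence read after 5 min.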
Sequence of Dual specificity protein kinase CLK4 (Homo sapiens) (Q9HAZ1 whole entry, looked up): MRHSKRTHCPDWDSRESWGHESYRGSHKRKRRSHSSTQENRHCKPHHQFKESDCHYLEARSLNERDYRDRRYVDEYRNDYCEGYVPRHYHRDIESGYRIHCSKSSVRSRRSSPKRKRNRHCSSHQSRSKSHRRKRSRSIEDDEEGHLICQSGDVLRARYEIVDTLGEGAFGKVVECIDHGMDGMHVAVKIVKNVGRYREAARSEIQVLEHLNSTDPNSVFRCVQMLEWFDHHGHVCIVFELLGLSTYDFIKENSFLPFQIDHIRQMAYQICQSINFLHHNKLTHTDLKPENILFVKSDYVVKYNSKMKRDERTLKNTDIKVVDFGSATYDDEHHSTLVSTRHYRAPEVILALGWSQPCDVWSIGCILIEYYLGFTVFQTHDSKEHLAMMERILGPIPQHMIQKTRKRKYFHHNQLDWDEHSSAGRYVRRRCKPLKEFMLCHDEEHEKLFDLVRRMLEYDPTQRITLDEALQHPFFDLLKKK

Assay [12] has the same target. As to the kind of experiment: qHTS Assay for Inhibitors of CDC-like Kinase 4 (ADP-Glo Assay) (AID 1771). Also: nearly all actives have a fitted effect of over 70% in size. Also: potency is read from the fitted curve at half-maximal effect. Particulars: recombinant CLK4, ADP-Glo luminescence; series mostly up to 80 µM. In short, it runs like this:
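Clk4 (25 nM) was incubated 1 hr at room temperature with 100 uM RS repeat peptide and 1 uM ATP in buffer with 2 mM MgCl2, 0.5 mM EGTA, 2.5 mM DTT. ADP formed was quantified by ADP-Glo luminescence.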

A short description of assay [13]: Primary qHTS for small molecule stabilizers of the endoplasmic reticulum resident proteome: Secreted ER Calcium Modulated Protein (SERCaMP) assay (AID 1508630). Also: % is scaled to controls: 0 for no effect and ±100 for the full control effect. Particulars: SH-SY5Y GLuc-SERCaMP (Gaussia luciferase released on ER calcium loss) secretion, thapsigargin, luminescence; series mostly up to 38.4 µM. In short, it runs like this:
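GLuc-SERCaMP-expressing SH-SY5Y cells, pretreated 16 h with compound, are challenged with thapsigargin to empty ER calcium stores; after 4 h, coelenterazine is added directly to the medium and luminescence is imaged.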

Assay [14] addresses Cytochrome P450 2C19 (Homo sapiens) (UniProt P33261). As to the kind of experiment: qHTS Assay for Inhibitors and Substrates of Cytochrome P450 2C19 (AID 899). Also: potency is read from the fitted curve at half-maximal effect; nearly all actives have a fitted effect of over 60% in size. As to conditions: recombinant CYP2C19, luciferin-H EGE luminescence; series mostly up to 57.1 µM. The essentials:
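Luminescence readout of luciferin formed from 10uM Luciferin-H EGE (KM level) by 5 nM CYP2C19 in 50mM KPO4. 60 min NADPH-driven reaction at 37C after 10 min compound preincubation; data scaled to 57uM ketoconazole inhibition.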

Assay [15] concerns the target Ubiquitin carboxyl-terminal hydrolase 1 (Homo sapiens) (UniProt O94782). As to the kind of experiment: Inhibitors of USP1/UAF1: Pilot qHTS (AID 504865).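 Also: rhodamine fluorescence freed from ubiquitin-rhodamine substrate followed over time; top concentration of the series differs between compounds; % is scaled to controls: 0 for no effect and ±100 for the full control effect; nearly all actives have a fitted effect of over 35% in size.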 Particulars: purified USP1/UAF1, Ub-rhodamine cleavage fluorescence; series mostly up to 54.9 µM. The essentials:
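In 50mM HEPES pH 7.8 containing 0.5mM EDTA, 1mM TCEP, 0.1 mg/ml BSA and 0.01% Tween-20, 1nM USP1/UAF1 is exposed to compound for 15 min, then Ub-Rho (150nM final) is added and fluorescence is read over time.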

Assay [16] addresses Cytochrome P450 3A4 (Homo sapiens) (UniProt P08684). As to the kind of experiment: qHTS Assay for Inhibitors and Substrates of Cytochrome P450 3A4 (AID 884). Also: potency is read from the fitted curve at half-maximal effect; nearly all actives have a fitted effect of over 50% in size. Particulars: recombinant CYP3A4, Luciferin-PPXE luminescence; series mostly up to 57.1 µM. In short, it runs like this: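 20 nM human CYP3A4 with 25 uM Luciferin-PPXE (at KM) in 200 mM KPO4, preincubated 10 min with compound; NADPH regeneration started a 60 min RT reaction. Luciferin detected by luminescence, normalized to 57 uM ketoconazole as full inhibition.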

Each structure is given as a SMILES string. Values without a mark were called inactive. Results filed as inconclusive are left out. Active and inactive are the calls of the source. Unless noted, calls follow the shape of the dose curve; as a rule, active = well fitted curve in the direction sought with a large enough effect; inconclusive = small, poorly fitted or top-dose-only effect, or another doubt; inactive = no such curve, though single readings can be large; an effect the other way counts as inactive or inconclusive. A value given as a limit tells only on which side of the number the result lay.

Sequence of Cytochrome P450 3A4 (Homo sapiens) (P08684 whole entry, looked up): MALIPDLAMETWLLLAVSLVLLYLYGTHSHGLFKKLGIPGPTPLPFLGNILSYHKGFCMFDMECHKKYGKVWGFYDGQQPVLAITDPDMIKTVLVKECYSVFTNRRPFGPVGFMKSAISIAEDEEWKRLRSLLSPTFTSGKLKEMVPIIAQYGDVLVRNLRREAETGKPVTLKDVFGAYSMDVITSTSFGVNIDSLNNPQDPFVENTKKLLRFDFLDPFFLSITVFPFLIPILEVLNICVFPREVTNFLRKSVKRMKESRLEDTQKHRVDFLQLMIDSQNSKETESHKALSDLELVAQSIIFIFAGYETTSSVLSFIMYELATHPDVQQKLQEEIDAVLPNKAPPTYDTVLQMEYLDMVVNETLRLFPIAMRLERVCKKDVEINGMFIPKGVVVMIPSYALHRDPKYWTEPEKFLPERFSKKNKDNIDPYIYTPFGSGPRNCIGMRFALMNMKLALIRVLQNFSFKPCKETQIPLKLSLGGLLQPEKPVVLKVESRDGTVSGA
Sequence of Lysosomal acid glucosylceramidase (Homo sapiens) (P04062 whole entry, looked up): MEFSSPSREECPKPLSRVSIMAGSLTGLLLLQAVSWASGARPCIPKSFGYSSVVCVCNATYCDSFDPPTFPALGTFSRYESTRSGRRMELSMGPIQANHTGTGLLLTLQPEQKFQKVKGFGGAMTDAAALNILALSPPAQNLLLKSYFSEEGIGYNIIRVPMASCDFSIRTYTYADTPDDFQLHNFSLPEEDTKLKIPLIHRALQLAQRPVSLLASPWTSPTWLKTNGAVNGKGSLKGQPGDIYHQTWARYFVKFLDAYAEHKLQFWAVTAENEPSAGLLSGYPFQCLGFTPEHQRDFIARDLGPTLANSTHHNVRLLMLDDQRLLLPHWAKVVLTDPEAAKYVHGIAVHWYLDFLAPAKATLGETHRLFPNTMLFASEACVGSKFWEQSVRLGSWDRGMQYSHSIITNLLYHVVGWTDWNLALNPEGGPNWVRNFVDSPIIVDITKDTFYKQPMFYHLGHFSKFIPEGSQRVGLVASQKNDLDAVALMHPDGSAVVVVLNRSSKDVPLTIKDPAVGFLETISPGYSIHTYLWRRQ
Sequence of Ubiquitin carboxyl-terminal hydrolase 1 (Homo sapiens) (O94782 whole entry, looked up): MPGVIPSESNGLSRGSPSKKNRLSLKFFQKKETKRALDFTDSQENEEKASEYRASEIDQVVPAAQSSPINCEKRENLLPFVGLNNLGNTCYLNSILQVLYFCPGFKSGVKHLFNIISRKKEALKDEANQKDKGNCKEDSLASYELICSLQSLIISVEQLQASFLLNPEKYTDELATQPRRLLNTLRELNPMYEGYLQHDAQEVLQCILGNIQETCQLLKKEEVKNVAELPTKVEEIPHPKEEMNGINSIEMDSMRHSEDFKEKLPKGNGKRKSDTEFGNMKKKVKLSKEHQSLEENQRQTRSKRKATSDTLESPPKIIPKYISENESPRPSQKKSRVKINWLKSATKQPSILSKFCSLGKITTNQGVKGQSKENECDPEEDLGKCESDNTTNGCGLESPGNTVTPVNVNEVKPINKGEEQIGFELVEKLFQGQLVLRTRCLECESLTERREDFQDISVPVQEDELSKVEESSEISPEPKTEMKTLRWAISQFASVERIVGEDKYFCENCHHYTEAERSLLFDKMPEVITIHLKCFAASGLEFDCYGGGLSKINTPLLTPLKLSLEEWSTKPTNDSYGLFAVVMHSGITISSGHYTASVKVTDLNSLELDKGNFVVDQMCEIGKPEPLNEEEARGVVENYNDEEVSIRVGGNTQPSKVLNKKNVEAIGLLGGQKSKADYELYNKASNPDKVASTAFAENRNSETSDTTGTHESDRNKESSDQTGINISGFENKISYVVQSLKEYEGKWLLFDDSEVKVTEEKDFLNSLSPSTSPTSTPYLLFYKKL
Sequence of Cytochrome P450 2C19 (Homo sapiens) (P33261 whole entry, looked up): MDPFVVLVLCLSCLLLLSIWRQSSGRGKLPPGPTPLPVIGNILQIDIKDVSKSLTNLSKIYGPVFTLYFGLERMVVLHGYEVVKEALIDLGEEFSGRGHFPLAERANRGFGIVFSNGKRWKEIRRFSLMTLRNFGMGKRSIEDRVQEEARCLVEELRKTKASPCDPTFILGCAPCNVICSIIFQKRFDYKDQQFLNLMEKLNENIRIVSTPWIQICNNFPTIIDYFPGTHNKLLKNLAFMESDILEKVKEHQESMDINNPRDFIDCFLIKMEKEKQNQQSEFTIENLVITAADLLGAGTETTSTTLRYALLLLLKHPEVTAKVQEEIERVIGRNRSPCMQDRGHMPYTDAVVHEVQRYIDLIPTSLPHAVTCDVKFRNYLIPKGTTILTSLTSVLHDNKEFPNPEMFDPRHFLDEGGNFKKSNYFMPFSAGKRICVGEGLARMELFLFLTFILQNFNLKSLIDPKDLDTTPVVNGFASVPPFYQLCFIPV

As to `COc1ncc2nc(C)c(=O)n(-c3ccccc3)c2n1`, the Potency in [1] was over 11.4 µM; in assay [3] it was 5.01 µM (active); in assay [6] it was over 9.22 µM; in assay [7] it was over 46 µM. Besides, the activity change, negative = inhibition is -2.25% in assay [2] and 2.66% in assay [4]. Also, the activity, negative = inhibition in assay [5] was -8.97%. Besides, the Potency entry in [8], in assay [9], in assay [10], in assay [11] and in [12] was “inactive” in each case. Moreover, in assay [13], the outcome was inactive.
For `Cn1cc(-c2nc3cnc(N4CCNCC4)nc3n(Cc3ccc(F)cc3)c2=O)c2ccccc21`, the Potency was over 11.4 µM in assay [1]; 20 µM (active) in assay [3]; over 9.22 µM in assay [6]; over 46 µM in [7]; 7.94 µM (active) in assay [14]. The activity change, negative = inhibition in [4] is 68.4% [activator] (active). The Potency entry in assay [9], in assay [10], in assay [11] and in assay [12] was “inactive” each time. For the same molecule, the result in assay [13] was inactive.
For the molecule `O=c1c(-c2ccccc2)nc2cnc(N3CCOCC3)nc2n1Cc1cccs1`, the values for the Potency in [1], in assay [3] and in assay [7] were over 11.4 µM, 2.51 µM (active) and over 46 µM, respectively. The values for the activity change, negative = inhibition in assay [2] and in [4] were 20.9% and 14.9%, respectively. Besides, the activity, negative = inhibition in assay [5] is 20.6%. Moreover, the Potency entry in assay [8], in [9], in assay [11], in [12] and in assay [15] was “inactive” in each case. Further, the outcome in [13] was inactive.
As to `COCCn1c(=O)c(CCc2ccccc2)nc2cnc(Nc3ccccc3)nc21`, the values for the Potency in [1], in [6] and in assay [7] were over 11.4 µM, over 9.22 µM and over 46 µM, respectively. Moreover, the activity change, negative = inhibition was 16.9% in assay [2] and 10.5% in assay [4]. Also, the Potency entry in assay [8], in [11], in [12] and in [15] was “inactive” in each case. In assay [13], the result was inactive.
Turning to `COc1cccc(-c2cncnc2NCc2cccc(C)c2)c1`, the Potency in [1] is over 11.4 µM; in assay [3] it was 2 µM (active); in assay [6], over 46 µM; in [7], over 46 µM; in [16], 0.398 µM (active); in assay [14] it was 0.794 µM (active). For the same molecule, the Potency in assay [11] is 31.6 µM (active); in assay [12], 25.1 µM (active). Also, the figures for the activity change, negative = inhibition in assay [2] and in [4] were -11.8% and -0.339%, respectively. In addition, in [5], the activity, negative = inhibition is -10.4%. Moreover, the Potency result in [8], in [10] and in [15] was “inactive” in each case. Moreover, the result in assay [13] was inactive.
As to `CN(C)c1ncc2nc(-c3cccs3)c(=O)n(CCc3ccccc3)c2n1`, the Potency in assay [1] was over 11.4 µM; in [3], 5.01 µM (active); in assay [6], over 9.22 µM; in [7], over 46 µM. Besides, the activity change, negative = inhibition was 14.4% in assay [2] and 9.39% in assay [4]. Further, the Potency entry in assay [9], in [11], in [12] and in assay [15] was “inactive” in each case. Besides, in assay [13], the result was inactive.
For the molecule `Cc1cnc(CNc2cc(-c3ccc(N(C)C)cc3)ncn2)cn1`, the Potency is over 11.4 µM in assay [1], over 46 µM in assay [7], 5.01 µM (active) in assay [11] and 5.01 µM (active) in assay [12]. Further, the activity change, negative = inhibition is -9.61% in assay [2] and 11.3% in assay [4]. Moreover, in assay [5], the activity, negative = inhibition was -5.54%. Moreover, the Potency result in assay [8], in [9] and in assay [15] was “inactive” each time. In addition, the result in [13] was inactive.
